# Compound activity: PubChem BioAssay, National Center for Advancing Translational Sciences (NCATS)
# Compounds with a hit are over-represented: about 21% of the library has one in this group of screens.
# Gal4-VP16 FLuc: VP16 counterscreen qHTS for inhibitors of ROR gamma transcriptional activity; AID 2546, 2010; Potency, µM (top dose mostly 53.6 µM), without a hit: at the top dose activity, negative = inhibition, hits mostly inhibitors; Drosophila S2 Gal4-VP16 UAS-luciferase, luminescence, 20 h; 310,000 tested, 3.5% active;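 note: Gal4-VP16 expression switched on by copper sulfate through the metallothionein promoter; potency is the fitted concentration of half-maximal effect; nearly all actives have a fitted effect of over 50% in size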
# IL-1B inflam inh: qHTS for Inhibitors of Inflammasome Signaling: IL-1-beta AlphaLISA Primary Screen | THP-1 LPS/ATP IL-1B secretion, AlphaLISA, 16 h; active compounds read low | activity change, % at 57.5 µM | 360,000 tested, 4.7% active | AID 743279, 2014; in the data active = activity change below about -50%; inconclusive = mostly about -30% to -49%
#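 Secreted IL-1B measured by AlphaLISA bead assay after 16 h compound exposure of THP-1 cells; compounds (final up to 57.5 uM) added 1 h before LPS (250 ng/mL) and ATP (1.25 mM) stimulation; lower signal means less secretion.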
# DT40 TDP1 no CPT: qHTS for Inhibitors of human tyrosyl-DNA phosphodiesterase 1 (TDP1): qHTS in cells in absence of CPT; DT40 Tdp1-/- hTDP1 cells, no CPT, ATP luminescence, 48 h; Potency, µM (highest dose often 46.2 µM), for the others: at the highest dose activity change, negative = growth inhibition, hits mostly inhibitors; 420,000 tested, 15% active; note: potency is the fitted concentration of half-maximal effect; nearly all actives have a fitted effect of over 55% in size
#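 A cellular qHTS used chicken DT40 cells lacking endogenous Tdp1 but carrying stably transfected human TDP1. Compounds were applied without camptothecin, and cell growth kinetics were judged by ATP-dependent luminescence after ≥48 hr.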
# RORg inh: qHTS for inhibitors of ROR gamma transcriptional activity; Drosophila S2 Gal4-RORgamma UAS-luciferase reporter, 20 h; Nuclear receptor ROR-gamma (Mus musculus), P51450; Potency, µM (highest dose often 53.6 µM), for the others: at the top dose activity change, negative = inhibition, most hits filed as inhibitors; AID 2551, 2010; 310,000 tested, 5.4% active; note: potency is the fitted concentration of half-maximal effect; nearly all actives have a fitted effect of over 60% in size
# Target sequence (P51450 whole entry, looked up, the tested form may be a part): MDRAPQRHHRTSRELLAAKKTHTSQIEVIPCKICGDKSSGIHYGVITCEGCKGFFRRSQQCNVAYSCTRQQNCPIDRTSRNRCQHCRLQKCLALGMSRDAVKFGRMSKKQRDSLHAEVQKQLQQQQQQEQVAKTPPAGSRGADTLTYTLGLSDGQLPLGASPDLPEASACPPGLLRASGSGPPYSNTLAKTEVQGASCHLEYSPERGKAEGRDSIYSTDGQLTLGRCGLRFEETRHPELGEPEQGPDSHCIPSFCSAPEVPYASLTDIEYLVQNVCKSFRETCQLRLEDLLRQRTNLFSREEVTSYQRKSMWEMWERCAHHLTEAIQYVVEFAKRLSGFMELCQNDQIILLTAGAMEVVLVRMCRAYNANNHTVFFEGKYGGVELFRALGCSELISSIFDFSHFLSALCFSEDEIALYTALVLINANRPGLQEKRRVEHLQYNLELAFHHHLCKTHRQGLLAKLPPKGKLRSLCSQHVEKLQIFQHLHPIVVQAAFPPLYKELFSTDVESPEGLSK
#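 Luciferase reporter read in Schneider cells carrying Gal4-RORγ (mouse) and UAS-Photinus luciferase; cells given compound 1 h before 700 uM copper sulfate induction, then incubated 20 h at ambient temperature.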
# ELG1 DNA repair: qHTS screen for small molecules that inhibit ELG1-dependent DNA repair in human embryonic kidney (HEK293T) cells expressing luciferase-tagged ELG1 | HEK293T ELG1-luciferase reporter, luminescence, 16 h; DNA damage induced by 5-fluorouridine | Potency, µM (series often up to 46.1 µM), inactives show at the top dose activity change, negative = inhibition, usual class: inhibitors | 330,000 tested, 2.3% active; note: potency is the fitted concentration of half-maximal effect; nearly all actives have a fitted effect of over 55% in size
#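 Overnight (16 hr) co-exposure of 2,000 cells/well to 5-fluorouridine and compound at 37 °C preceded detection. Luciferase was quantified via ONE-Glo luminescence; loss of signal denotes inhibition.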
# DT40 TDP1 CPT: qHTS for Inhibitors of human tyrosyl-DNA phosphodiesterase 1 (TDP1): qHTS in cells in presence of CPT; chicken DT40 Tdp1-/-;hTDP1 cells + 20 nM CPT, ATP luminescence, 48 h; 420,000 tested, 12% active; Potency, µM (titrated, usually from 46.2 µM), without a hit: top-dose activity change, negative = growth inhibition, hits mostly inhibitors; note: potency is the fitted concentration of half-maximal effect; nearly all actives have a fitted effect of over 55% in size
#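 Chicken DT40 Tdp1-/- cells complemented with human TDP1, 400 cells/well, exposed to compounds plus 20 nM camptothecin for at least 48 h at 37 C; viability read as ATP content by CellTiter-Glo luminescence.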
# * marks the source's active call; other numbers are inactive results; i = inactive; ? = inconclusive; . = no result shown; [ ] = remark or other dose. Unless noted, calls come from the whole dose curve; as a rule, active = well fitted curve in the direction sought with a large enough effect; inconclusive = small, poorly fitted or top-dose-only effect, or another doubt; inactive = no such curve, though single readings can be large; an effect the other way counts as inactive or inconclusive. % is set by controls: 0 for no effect and ±100 for the full control effect.
SMILES,Gal4-VP16 FLuc,IL-1B inflam inh,DT40 TDP1 no CPT,RORg inh,ELG1 DNA repair,DT40 TDP1 CPT
Cc1ccc(S(=O)(=O)Nc2ccccc2N2CCCCC2)cc1,.,54,16µM*,.,?,?
CCOC(=O)c1sc(NC(=O)c2ccc(S(=O)(=O)N3CCCCCC3)cc2)nc1-c1ccccc1,7%,10,1µM*,-11%,13µM*,?
CCc1ccc(S(=O)(=O)c2cn(CC(=O)Nc3ccc(C)cc3)c3ccccc3c2=O)cc1,.,.,?,.,.,-1%
Cc1cccc(C)c1NC(=O)c1sccc1SCc1cccc(C(F)(F)F)c1,-15%,?,18µM*,?,-11%,16µM*
O=S(CC(O)(c1ccccc1)c1ccccc1)CC(O)(c1ccccc1)c1ccccc1,.,-10,18µM*,.,.,18µM*
Cc1ccc(NC(=O)N2CCN(c3ccc(Cl)c(Cl)c3)CC2)cc1,.,.,3.3µM*,.,.,?
Cn1cccc1/C=C1\SC(=Nc2ccccc2)NC1=O,2%,140,2.3µM*,-13%,?,2.9µM*
COc1ccc(OC)c(C(C(=O)NC2CCCCC2)N(C(=O)c2snc(C(N)=O)c2N)c2ccccc2OC)c1 (stereo not drawn),-9%,12,?,37%,-11%,?
COc1ccc(COC(=O)CCCN=C2NS(=O)(=O)c3ccccc32)cc1F,.,6,?,.,.,?
O=C(Nc1cccc(Cl)c1N1CCOCC1)c1ccco1,20%,?,?,-31%,?,?
O=C(NCC1CC1)Nc1ccccc1F,1%,11,16%,-14%,?,-11%
Cc1oc(-c2ccc(Cl)cc2)nc1CSc1nc2ncccc2[nH]1,.,.,-12%,.,.,-19%
Cc1ccc(-c2csc(NC(=O)CSc3nc4ccccc4[nH]3)n2)cc1,?,-13,23µM*,-8%,?,21µM*
O=C(Cc1ccc(F)cc1)Nc1ccc(Cl)cn1,9%,-10,-2%,24%,?,5%
Cc1cccc2c1-c1sc(C(=O)N3CCN(c4ccccc4)CC3)cc1CO2,.,.,16µM*,.,.,8.2µM*
Cc1ccc2nc(-c3ccncc3)c(Nc3ccc(C(C)C)cc3)n2c1,.,.,7.3µM*,.,.,6.5µM*
C/C(=N/Nc1ccc(C(=O)O)cc1)c1ccc(O)c(O)c1O,-18%,5,15µM*,?,?,15µM*
COC(=O)C/C=C\[C@@H](C)[C@@H](/C=N\O[C@@H](C)c1cc(-c2c(C)cc(C)cc2C)no1)OC,-10%[10 µM],.,.,-1%[10 µM],.,.
COc1ccccc1N1CCN(S(=O)(=O)c2c(C)sc3ncn(CC(=O)N(C)c4ccc(Cl)cc4)c(=O)c23)CC1,.,.,16µM*,.,.,18µM*
CC(C)C[C@H]1CNC(=S)N1C[C@H]1CCCN1C[C@H](Cc1ccccc1)N1C[C@H](Cc2ccc(O)cc2)N(CCc2ccccc2)C1=S,.,-28,13µM*,.,.,23µM*
C(=N\Nc1ncnc2sc3c(c12)CCC3)/c1ccncc1,20µM*,0,?,10µM*,-9%,?
O=C1[C@@H]2[C@H]3[C@H](O)[C@H](O)C/C(=N/OC[C@@H](O)COCc4ccco4)[C@H]3CC[C@H]2C(=O)N1c1ccc(F)cc1F,-13%[10 µM],.,.,-4%[10 µM],.,.
CC1(C)CC(=O)c2cc(-c3nc(-c4ccccc4)cs3)c(=O)[nH]c2C1,.,.,13µM*,.,.,9.2µM*
COc1ccc(-c2nn(-c3ccccc3)cc2C(=O)Nc2ccccc2OC)cc1,.,.,21µM*,.,.,16µM*
COc1ccc(C2(CNC(=O)/C=C\c3ccco3)CCCC2)cc1OC,?,13,29µM*,?,-4%,18µM*
SMILES,Gal4-VP16 FLuc,IL-1B inflam inh,DT40 TDP1 no CPT,RORg inh,ELG1 DNA repair,DT40 TDP1 CPT
CCc1ccc(NC(=O)C(=O)NCC(c2cccnc2)N2CCN(Cc3ccccc3)CC2)cc1 (stereo not drawn),.,.,8.2µM*,.,.,12µM*
Cc1noc(C)c1S(=O)(=O)NC(=O)C1(C)CCN1C(=O)Cc1ccc(-c2ccccc2)cc1 (stereo not drawn),.,57,3%,.,.,-12%
N=c1c(C(=O)NCCN2CCOCC2)cc2c(=O)n3ccccc3nc2n1CCCN1CCOCC1,5%,-12,10%,1%,9%,-4%
CC(O)c1cccc(NC(=O)CC(c2ccccc2)c2ccccc2)c1 (stereo not drawn),-5%,-6,9.2µM*,17%,?,9.2µM*
O=C1[C@@H]2Cc3c([nH]c4ccccc34)C(c3ccccc3)N2C(=O)CN1C1CCN(Cc2ccccc2)CC1 (stereo partly drawn),?,-66*,16µM*,2.8µM*,-14%,16µM*
CN1CCN(C(=O)/C=C/c2ccc(Cl)c(Cl)c2)CC1,2%,0,-1%,-24%,?,-28%
COc1cccc(-n2c(SCC(=O)Nc3ccc4c(c3)OCO4)nc3c([nH]c4ccccc43)c2=O)c1,.,.,-29%,.,.,-22%
CCOc1cc(C(=O)Nc2ccc3c(c2)OCO3)ccc1OCCOc1ccccc1Cl,14%,1,-16%,43%,.,-4%
Cc1cc(C)n2c(Nc3c(C)cccc3C)c(CC(C)C)nc2n1,.,-4,23µM*,.,.,?
COc1ccc(CNC(=O)CN2C(=O)CCCc3ccccc32)cc1,.,.,2%,.,.,-20%
CCn1ccnc1CN(C)Cc1cn(-c2ccc(C)cc2)nc1-c1cccc(C)c1,10µM*,-249*,-108%,1.6µM*,-4%,?
CC(/C=N/NC(=O)c1cc(-c2ccc(Cl)cc2)nc2ccccc12)=C\c1ccco1,2%,3,3.3µM*,2%,13%,2.9µM*
O=C(COc1ccc(F)cc1)N1c2ccccc2CCc2ccccc21,-12%,-19,18µM*,41%,-28%,?
Cn1c(=O)c2c(-c3ccccc3)n(-c3cc([N+](=O)[O-])ccc3N)cc2n(C)c1=O,.,19,?,.,.,?
